# ASM inhibitor = inhibitors of human secretory acid sphingomyelinase | P17405 | placental ASM, HMU-PC fluorogenic substrate, 60 min | Potency, µM (doses to about 57.5 µM), without a hit: at the top dose activity change, negative = inhibition, usual class: inhibitors | 0.006% of 340,000 active | AID 504937; also: potency is read from the fitted curve at half-maximal effect
# Target sequence (P17405 47-631 limits assumed): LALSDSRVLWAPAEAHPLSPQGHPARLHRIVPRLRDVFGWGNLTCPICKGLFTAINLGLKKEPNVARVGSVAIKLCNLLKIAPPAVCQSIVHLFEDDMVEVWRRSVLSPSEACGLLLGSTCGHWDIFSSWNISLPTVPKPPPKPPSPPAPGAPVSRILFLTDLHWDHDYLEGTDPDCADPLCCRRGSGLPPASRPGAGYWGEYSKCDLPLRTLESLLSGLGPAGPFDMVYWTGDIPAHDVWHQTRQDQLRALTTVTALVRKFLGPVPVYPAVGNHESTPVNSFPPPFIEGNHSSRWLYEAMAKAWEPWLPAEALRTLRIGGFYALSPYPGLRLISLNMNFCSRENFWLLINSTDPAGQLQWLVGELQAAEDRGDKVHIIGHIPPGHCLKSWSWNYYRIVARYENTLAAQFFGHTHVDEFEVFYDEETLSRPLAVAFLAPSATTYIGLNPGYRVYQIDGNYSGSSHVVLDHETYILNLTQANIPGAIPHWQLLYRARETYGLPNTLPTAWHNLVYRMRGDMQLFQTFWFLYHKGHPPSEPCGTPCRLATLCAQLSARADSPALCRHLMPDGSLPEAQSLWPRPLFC
#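 Human placenta-derived ASM enzyme was preincubated with compound for 10 minutes at room temperature, then given fluorogenic substrate HMU-PC0 (9 uM final) for 60 minutes at 37 °C; a pH 10 stop preceded fluorescence reading at Ex 386/Em 447 nm.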
# PTAP TSG101 blk = blocks PTAP/TSG101 interaction to inhibit HIV-1 budding; Q99816; Fluorescence polarization, FITC-PTAP peptide / Tsg101 binding; Potency, µM (top dose mostly 115 µM), without a hit: top-dose activity change, negative = inhibition, actives largely listed as inhibitors; 340,000 tested, under 10 active; AID 493005; active = well fitted inhibition curve with a large enough effect in the main read-out, with a control signal flat, not every such curve was filed as active; inconclusive = small, poorly fitted or top-dose-only effect, or effect the other way, or a change in a side signal; inactive = no such curve, though single readings can be large or run the other way; also: potency is read from the fitted curve at half-maximal effect; % of control where 0% means no effect
#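 Fluorescence polarization binding of Tsg101 binding domain (10 uM final) to FITC-labeled PTAP peptide (50 nM final) in HEPES pH 7.5 buffer with NaCl, Tween 20, EDTA, TCEP. Compounds added before peptide; binding 20 min at RT.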
# Vif-APOBEC3G blk = inhibitors of Vif-APOBEC3G interaction | Q9HC16 | HeLa A3G-eYFP + Vif (tagged APOBEC3G with the HIV-1 protein that degrades it), YFP fluorescence, overnight | Potency, µM (titrated, usually from 46.1 µM), for inactives: at the highest dose activity, negative = active, hits mostly inhibitors | 0.076% of 410,000 active | AID 602310; also: potency is read from the fitted curve at half-maximal effect; % is scaled to controls: 0 for no effect and ±100 for the full control effect; nearly all actives have a fitted effect of over 60% in size
#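 Read-out is eYFP fluorescence (Ex 488/Em 500-530) from Vif-expressing HeLa A3G-eYFP cells; more signal means A3G escaped Vif-mediated degradation. Cells plated overnight, compound pinned in, incubated overnight at 37 deg C.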
# 12-LOX inh = ALOX12 (human) lipoxygenase inhibition; P18054; Potency, µM (top dose mostly 108 µM), inactives show at the top dose activity change, negative = inhibition, hits mostly inhibitors; purified 12hLO, xylenol orange hydroperoxide absorbance; 1.1% of 580,000 active; also: potency is read from the fitted curve at half-maximal effect; % is scaled to controls: 0 for no effect and ±100 for the full control effect
#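 Purified human 12hLO at 150 nM in 25 mM Hepes, 0.01% Triton X-100, pH 7.0, preincubated 15 min at room temperature with compound. Reaction started with 40 uM arachidonic acid, 30 min at room temperature. Hydroperoxide measured by Fe-xylenol orange, 573/405 nm absorbance ratio.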
# Akt phos inh = Akt phosphorylation inhibition. activity change, % for hits at 50 µM. Neuro2A IGF-stimulated pAkt S473 HTRF, 20 min; active compounds read low. AID 651550. 0.32% of 360,000 active; in the data active = activity change below about -80%; inconclusive = mostly about -51% to -80%; also: % is scaled to controls: 0 for no effect and ±100 for the full control effect
#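 Neuro2A cells in DMEM with 0.5% FBS, overnight at 37 deg C, given compound at single 50 µM final, then IGF (6 nM final) for 20 min at 37 deg C. Lysed; phospho-Akt Ser473 by HTRF after 24 h, 665/615 ratio.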
# Vif-APOBEC3F blk = blocks the Vif interaction with APOBEC3F; HeLa A3F-eYFP + Vif (tagged APOBEC3F with the HIV-1 protein that degrades it), YFP fluorescence increase; 0.2% of 390,000 active; Potency, µM (titrated, usually from 46.1 µM), for the others: at the highest dose activity, negative = active; also: potency is read from the fitted curve at half-maximal effect; % of control where 0% means no effect; nearly all actives have a fitted effect of over 65% in size
#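 HeLa cells stably expressing A3F-eYFP plus Vif, plated and incubated overnight at 37 deg C, then exposed to compounds overnight at 37 deg C. Blocked degradation read as raised yellow fluorescence (Ex 488/Em 500-530).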
# The depositor's hits bear a star; i = inactive; ? = inconclusive; . = no result given; [ ] = remark or other dose. Compounds with a hit are over-represented: about 1.4% of the library has one in this group of screens. Unless noted, calls follow the shape of the dose curve; as a rule, active = well fitted curve in the direction sought with a large enough effect; inconclusive = small, poorly fitted or top-dose-only effect, or another doubt; inactive = no such curve, though single readings can be large; an effect the other way counts as inactive or inconclusive.
SMILES,ASM inhibitor,PTAP TSG101 blk,Vif-APOBEC3G blk,12-LOX inh,Akt phos inh,Vif-APOBEC3F blk
OCc1ccccc1-c1nc(NCc2ccccc2)nc2ccsc12,.,.,-8%,14µM*,i,.
CCN(C=NC1=NN(c2cccc(C(F)(F)F)c2)CC1)CC,1%,0%,-5%,?,i,-9%
CC(=O)c1c(C)[nH]c(C(=O)Cn2nnc(-c3ccc(C(C)C)cc3)n2)c1C,.,.,.,16µM*,.,.
COc1ccccc1CNC(=O)COC(=O)c1cc(-c2ccco2)nc2ccccc12,181%,-3%,0%,?,i,-1%
Cc1cccc(OCCc2noc(C3CCCNC3)n2)c1 (stereo not drawn),.,.,.,5%,.,.
COC(=O)C1=C(C)N(Cc2ccc(Br)cc2)C(=S)NC1c1cccc(Br)c1 (stereo not drawn),.,.,.,40µM*,.,.
Cc1ccsc1[C@@H]1CCN(Cc2ccc(C#CC(C)(C)O)cc2)C[C@H]1O,.,.,.,45µM*,.,.
O=S(=O)(c1ccccc1)c1cnn2c(C(F)(F)F)cc(-c3ccccc3)nc12,63%,-4%,0%,0%,-90%*,4%
COc1ccc(-c2cc(-c3ccco3)[nH]c(=O)c2C#N)cc1,i,-3%,0%,40µM*,i,0%
O=C(NCc1ccc(Cl)cc1)NC1CC1,.,.,.,0%,.,.
CCc1ccc(C(=O)Nc2cccc(-c3nnc4n3CCCC4)c2)cc1,.,.,.,35%,.,.
C/C(=N/Nc1ccc([N+](=O)[O-])cc1)c1c[nH]c2ccccc12,-11%,9%,?,?,i,6.3µM*
O=C(Nc1cccnc1)Nc1ccc(Cl)cc1Cl,-3%,-6%,6%,25µM*,i,?
CCS(=O)(=O)c1ccc(-c2csc(-c3ccc(Cl)cc3)n2)c(Cl)c1Cl,-12%,-2%,1%,0%,i,-8%
Cc1ccc(-c2cc(C(=O)Nc3nccs3)c3ccccc3n2)c(C)c1,-30%,2%,-11%,-4%,i,-1%
CCCCCC1=CCC/C1=N/NC(=S)NCCOC,.,.,.,40µM*,.,.
COC(=O)C1=C(C)N=C2SC=C(CC(=O)N3CCCCC3C)N2C1c1ccc(OC)cc1 (stereo not drawn),.,.,.,-3%,.,.
CCOC(=O)c1c(C)sc2c1OC(N)=C(C#N)C21C(=O)N(C)c2ccccc21 (stereo not drawn),.,.,.,6%,.,.
Cc1ccc(C(=O)NC(=S)c2c(C)cc3ccccn23)cc1,.,.,-4%,7.9µM*,i,1%
CCN1/C(=C/c2ccc3ccccc3[n+]2CC)C=Cc2ccccc21,-23%,?,?,?,.,13µM*
CCNC(=S)N/N=C(\C)c1ccc(Cl)s1,-4%,-4%,-3%,?,i,-1%
COc1ccc(-n2c(COc3cccc(C)c3)n[nH]c2=S)cc1,3%,-5%,2%,8.9µM*,i,-16%
O=C(CSc1ccccc1C(=O)O)NC12CC3CC(CC(C3)C1)C2,1%,-1%,-4%,0%,i,-1%
O=C(NC(=S)Nc1ccccc1N1CCCC1)c1cccs1,0%,-3%,-15%,-30%,i,?
Cc1ccc(-c2ccnc(=S)[nH]2)cc1,-1%,1%,2%,-37%,i,-11%
SMILES,ASM inhibitor,PTAP TSG101 blk,Vif-APOBEC3G blk,12-LOX inh,Akt phos inh,Vif-APOBEC3F blk
CCOC(=O)/C(C#N)=C/c1cc(Br)ccc1OCc1ccccc1Cl,.,.,.,-3%,.,.
Cc1cc(C)c(CNC(=O)c2cc(-c3cnn(C)c3)cc3c2OCCN3C(C)C)c(=O)[nH]1,.,.,.,-2%[176 µM],.,.
Cc1cc(C)c2oc(C(=O)Nc3nnc(C)s3)cc(=O)c2c1,.,.,.,-27%,.,.
FC(F)(F)c1ccccc1N/N=C1/CCc2ccccc21,.,.,.,10µM*,.,.
Cc1cccc(NC(=O)COc2ccc(/C=C\c3[nH]c(=O)[nH]c(=O)c3[N+](=O)[O-])cc2)c1,-9%,0%,-2%,40µM*,i,7%
COc1ncccc1-c1nnn(-c2ccccc2Br)n1,4%,.,2%,28µM*,i,-2%

# Screening data from PubChem.
